FBW7 activator: activators of human E3 ligase FBW7 | Q969H0 | AlphaScreen FBW7–phospho-cyclin E peptide binding, activator screen | normalized activity (activation), % at 26.1 µM | hit rate 0.13% among 650,000 | AID 1259310; in the data active = normalized activity above about 1.9%;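 also: purified mutant Fbw7 with reduced substrate affinity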
MITF inh: human MITF inhibition, primary screen; AlphaScreen MITF homodimerization, bead proximity signal; inhibition, % at 2.6 µM; hit rate 0.91% among 650,000; in the data active = inhibition above about 50%;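 also: 0% = vehicle wells with protein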
Target sequence (O75030 whole entry, looked up): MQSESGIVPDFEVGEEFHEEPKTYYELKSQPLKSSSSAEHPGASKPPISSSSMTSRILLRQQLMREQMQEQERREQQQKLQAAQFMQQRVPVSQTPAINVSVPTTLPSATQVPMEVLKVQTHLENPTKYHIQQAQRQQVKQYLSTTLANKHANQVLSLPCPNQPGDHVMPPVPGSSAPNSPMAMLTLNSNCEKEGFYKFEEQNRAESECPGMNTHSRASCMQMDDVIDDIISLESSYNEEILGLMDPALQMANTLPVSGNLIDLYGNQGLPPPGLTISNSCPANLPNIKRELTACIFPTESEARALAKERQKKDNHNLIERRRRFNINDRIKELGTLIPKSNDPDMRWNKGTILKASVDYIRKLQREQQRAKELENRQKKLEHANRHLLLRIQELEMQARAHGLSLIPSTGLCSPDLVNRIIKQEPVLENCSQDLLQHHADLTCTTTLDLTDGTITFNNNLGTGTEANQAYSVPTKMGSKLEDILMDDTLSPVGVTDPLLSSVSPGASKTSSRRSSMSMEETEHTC
GPR151 activ: activates the human receptor GPR151 | PathHunter beta-arrestin GPR151 cells, luminescence | activation, % at 11.2 µM | hit rate 1% among 650,000 | AID 1508602 | Q8TDV0; in the data active = activation above about 4.9%;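 also: 0% = median of compound wells and 100% = cells with positive control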
TEAD-YAP block: TEAD-YAP interaction inhibition | hit rate 1.4% among 640,000 | inhibition, % at 9.12 µM | HEK-TIYL cells, TEAD-Gal4/YAP UAS-luciferase luminescence; in the data active = inhibition above about 32%;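 also: 0% = median of test compound wells and 100% = reference inhibitor wells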
MITF inh conf: confirmation of human MITF inhibitors. inhibition, % at 2.6 µM. shares compounds with MITF inh. hit rate 16% among 4,700. AlphaScreen MITF homodimerization, biotin/His-MITF beads;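 active = inhibition above a cutoff derived from the DMSO control wells, cut at about 28% in these data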;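 also: 0% = MITF dimer wells with DMSO only; inhibitors lower the bead chemiluminescence by keeping MITF from dimerizing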
AS interf DR: optically interferes with AlphaScreen signal in dose response; hit rate 6% among 480; shares compounds with MITF inh; IC50, µM; AlphaScreen optical interference counterscreen, cell-free; call rule not given here
AlphaScreen intf2: AlphaScreen optical interference, counter-screen; AID 1259376; shares compounds with MITF inh; LysRS AlphaScreen counterscreen, signal interference, triplicate; inhibition, % at 2.6 µM; hit rate 7.6% among 4,700;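 active = inhibition above a cutoff derived from the DMSO control wells, cut at about 30% in these data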
* marks the source's active call; other numbers are inactive results; x = no result given. Shown are actives, neighbours in structure and some others; about 3.5% of the full set was active somewhere.

SMILES	FBW7 activator	MITF inh	GPR151 activ	TEAD-YAP block	MITF inh conf	AlphaScreen intf2	others
COc1ccc(CC2C(=O)NC(=S)NC2=O)c(OC)c1	0	10	0	0	x	x
CCN1CCN(Cc2c(Cl)cccc2Cl)CC1	0	69*	0	7	-2	2
Cc1ccc(-n2c(/C=C/c3ccccc3Cl)nc3ccccc3c2=O)cc1	0	5	-1	21	x	x
CC[C@@]1(O)C(=O)OCc2c1cc1n(c2=O)Cc2cc3ccccc3nc2-1	0	8	0	76*	x	x
CSc1ccc(CN2CCN(Cc3ccccc3Cl)CC2)cc1	-1	33	-2	-5	x	x
COc1ccc(C2C3=C(Oc4c2c(=O)oc2ccccc42)C2C=CC=CC2OC3=O)cc1 (configuration not stated)	0	9	-1	5	x	x
COc1ccccc1CCNCc1ccccc1OC	0	52*	0	-7	2	-8
COc1ccccc1CN1CCN(Cc2ccccc2OC)CC1	0	75*	-1	-8	3	3
N/C(=N/O)c1nonc1NCNc1nonc1/C(N)=N\O	0	7	0	8	x	x
CN1CCC2(C1)Oc1ccccc1O2	0	55*	-1	1	18	16
COCC1CCCN(CC(=O)Nc2cccnc2)C1 (configuration not stated)	0	75*	-1	-5	11	14
COc1ccccc1CN1CCN(Cc2ccccc2Cl)CC1	0	82*	1	1	1	15
Fc1ccccc1CN1CCN(Cc2ccc(Cl)cc2)CC1	0	50	1	2	x	x
Cc1cccc(CN2CCN(Cc3ccccc3C)CC2)c1	0	64*	0	-6	-3	-4
CC1(CBr)CSc2n1c1ccccc1[n+]2CC1CO1 (configuration not stated)	1	-3	-1	2	x	x
COc1ccccc1N1CCN(Cc2ccccc2C#N)CC1	0	55*	1	0	3	6
CCc1ccc(CN2CCN(C(=O)Cc3ccccc3)CC2)cc1	0	33	0	11	x	x
O=C(O)CSc1cc(Cl)c2nonc2c1[N+](=O)[O-]	0	87*	1	13	85*	21	AS interf DR=>6.6
CCC(CC)N1CCN(Cc2cccc(OC)c2)CC1	0	73*	2	-2	6	12
O=C(CN1CC(c2ccccc2)CC1=O)NCCc1ccccc1 (configuration not stated)	0	-1	-1	-4	x	x
COP(=O)(NC(=O)/C=C1/N(C)c2ccccc2C1(C)C)OC	0	11	0	8	x	x
CN1CCN(C(=O)Cc2c(C(=O)O)n(C)c3ccccc23)CC1	0	5	-1	5	x	x
OCCN1CCN(Cc2ccc(Br)cc2)CC1	0	67*	1	7	-3	3
CCC(C)N1CCN(C(=O)COc2ccc(C)cc2)CC1 (configuration not stated)	0	54*	-1	8	10	16
CN(C)CCN(C)Cc1c[nH]c2ccccc12	0	64*	0	5	-1	5
SMILES	FBW7 activator	MITF inh	GPR151 activ	TEAD-YAP block	MITF inh conf	AlphaScreen intf2	others
CCN1CCN(Cc2cccc([N+](=O)[O-])c2)CC1	0	-11	0	-2	x	x
CC(C)N1CCN(C2CC3CCC2C3)CC1 (configuration not stated)	0	61*	-1	4	-12	2
C1CCC(N2CCN(C3CC4CCC3C4)CC2)C1 (configuration not stated)	0	67*	1	-4	-2	1
O=C(CN1CCN(c2ccccc2F)CC1)Nc1ccc(Br)cc1C(=O)c1ccccc1Br	0	1	0	7	x	x
COc1ccccc1CN1CCN(Cc2cccc(C)c2)CC1	0	69*	-2	-7	8	9
O=C(CN1CCCCCC1)c1ccccc1	0	-14	0	0	x	x
CCc1ccc(CN2CCN(Cc3ccc(F)cc3)CC2)cc1	0	57*	0	-6	0	-4
O=C1/C(=C/c2cccnc2)N2CCC1CC2	0	2	0	-7	x	x
OCCN1CCN(Cc2ccccc2Br)CC1	0	35	0	2	x	x
CCc1nnc(NC(=O)CCc2nc(C3=CCN(C)CC3)no2)s1	1	58*	0	3	60*	39*
Clc1ccc2c(c1)C1C=CCC1C(c1cccnc1)N2 (configuration not stated)	0	3	0	-10	x	x
COc1cccc(CN2CCN(c3ccc(F)cc3)CC2)c1	0	43	0	8	x	x
Cc1ccccc1CN1CCN(Cc2ccc([N+](=O)[O-])cc2)CC1	0	63*	0	1	0	2
COc1ccc(CN2CCN(Cc3cccc(C)c3)CC2)cc1Br	0	70*	-1	0	21	8
CCOC(=O)C1C2NC(=S)N(c3ccccc3C)C1(C)Oc1c(OCC)cccc12 (configuration not stated)	-1	60*	-2	8	34*	36*
C=CCN1C(=O)C2(C(C#N)=C(N)OC(C)=C2C(=O)OC)c2ccccc21 (configuration not stated)	0	-6	1	6	x	x
Cc1cc(C)c2c(NCc3cnc(N(C)C)nc3)n[nH]c2n1	0	2	2	2	x	x
O=C(Nc1ccccc1)N1CNC(=N[N+](=O)[O-])NC1	0	-3	3	-4	x	x
COc1ccccc1CN1CCN(C(C)C)CC1	0	67*	1	-10	9	9
Cc1ccc(C2NCCC3(O)CCCCC23)cc1 (configuration not stated)	1	7	-1	9	x	x
O=c1c2ccccc2nc(/C=C/c2cccs2)n1-c1ccc(F)c(Cl)c1	0	0	0	4	x	x
Cc1cccc(CN2CCN(Cc3ccccc3F)CC2)c1	0	79*	-1	-2	10	12
O=C(CN1CCOCC1)c1cccc2ccccc12	0	56*	-2	-5	13	19
Cc1ccc(CC(=O)N2CCN(Cc3ccc4c(c3)OCO4)CC2)cc1	0	11	2	-1	x	x
CCOC(=O)C1=C(C)OC(N)=C(C#N)C12C(=O)Nc1ccc(Cl)cc12 (configuration not stated)	0	-7	0	-1	x	x
O=c1[nH]c(=S)[nH]c(O)c1N=Nc1ccc2c(c1)OCCO2	0	-8	-9	-28	x	x
CC(=O)c1ccc(N2CCN(Cc3ccc(F)cc3F)CC2)cc1	0	55*	-1	-7	2	4
CN1CCN(Cc2ccc(C(F)(F)F)cc2)CC1	0	56*	0	1	0	3
Clc1ccc(CN2CCN(Cc3cccc(Cl)c3)CC2)cc1	0	71*	0	-2	17	17

From PubChem
